# The supplement of paper PMC7411054
# Where a name gives a salt, the structure may show the parent alone.
# Test system: WPMY1-TP53BP1-CLTA
# Test: lowest phenotypically active concentration; higher = less potent
# Settings: treatment time: 24 h
# Method in brief: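 Fifteen gene-edited A549, HepG2 and WPMY1 reporter lines (BFP segmentation plus GFP and RFP/FusionRed markers) were treated at 0.3, 1, 3 or 9 µM for 24 h, four wells each, then imaged live. Live-cell features per well were normalised to DMSO control wells. Deviation required ≥3 of 4 wells beyond the 95th percentile of DMSO Euclidean distances, and reproducibility required median replicate Pearson correlation above the 95th percentile of non-replicates. Phenotypic activity needed both criteria.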
row,Structure (SMILES),lowest phenotypically active concentration [µM]
1,Oc1cccc(-c2nc(N3CCOCC3)c3oc4ncccc4c3n2)c1 [PI 103 hydrochloride],≤ 0.3
2,COc1cc(/C=C/c2ccc(OC)cc2OC)cc(OC)c1,1
3,COc1cc2c(cc1-c1c(C)noc1C)ncc1[nH]c(=O)n([C@H](C)c3ccccn3)c12 [I-BET 151 dihydrochloride],3
4,COc1cccc(-c2cc(F)ccc2[C@H]2Cc3nc(N)nc(C)c3C(=O)N2)n1,≤ 0.3
5,COc1cc(C(=O)NC2CCN(C)CC2)c(F)cc1Nc1ncc2c(n1)N(C1CCCC1)CC(F)(F)C(=O)N2C [TAK 960 hydrochloride],≤ 0.3
6,CC[C@]1(O)C[C@@H]2CN(CCc3c([nH]c4ccccc34)[C@@](C(=O)OC)(c3cc4c(cc3OC)N(C=O)[C@H]3[C@@](O)(C(=O)OC)[C@H](OC(C)=O)[C@]5(CC)C=CCN6CC[C@]43[C@@H]65)C2)C1 [vincristine],≤ 0.3
7,OC[C@H]1O[C@@H](n2cnc3c(NCc4ccco4)ncnc32)[C@H](O)[C@@H]1O [Kinetin riboside],1
8,N#Cc1c(C2CCNCC2)cc(-c2c(O)cccc2OCC2CC2)nc1N,9
9,C=CC(=O)Nc1cccc(Nc2nc(Nc3ccc(OCCOC)cc3)ncc2F)c1,9
10,COc1cc(N2CCC(N3CCN(C)CC3)CC2)ccc1Nc1ncnc(Nc2ccccc2S(=O)(=O)C(C)C)n1,9
11,Fc1ccccc1CNCc1ccc(-c2ccnc3[nH]ccc23)cc1 [OXA 06 dihydrochloride],9
12,C[C@H]1COCCN1c1cc(C2(S(=O)(=O)C3CC3)CC2)nc(-c2ccc(NC(=S)NCCO)cc2)n1,≤ 0.3
